# Measured values published in the supplement of paper PMC4894684.
# Counter-ions that a name gives are not always drawn. ± gives the standard deviation of the averaged measurements.
# System: Toxoplasma gondii RH (in HFF)
# Assay: parasite growth relative to the screen mean (all compounds = 100%); higher = less inhibition of parasite growth
# Details: 5 µM; 72 h; oxygen 21 %
# How it was run: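 Values give growth relative to the screen mean. The screen mean (all compounds) is set at 100%, and two screens were averaged. Compounds at 5 µM final were placed on confluent human foreskin fibroblasts, which were infected within 2 h with RH β-Gal–GFP Toxoplasma (MOI 1:5) and kept 72 h at 21% O2 before a CPRG β-Gal readout against in-plate standard curves.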
row,Compound,parasite growth [%]
1,N=C(N)NN [Aminoguanidine hydrochloride],124 ± 28
2,CC[C@@H](CO)NC(=O)[C@@H]1C=C2c3cccc4[nH]cc(c34)C[C@H]2N(C)C1 [Methylergometrine maleate],177 ± 41
3,Nc1ccncc1 [4-Aminopyridine],157 ± 28
4,N=C(NCc1ccc(Cl)cc1)SCCCc1c[nH]cn1 [Clobenpropit dihydrobromide],106 ± 11
5,Cc1ncsc1CCCl [Chlormethiazole hydrochloride],60 ± 21
6,COc1ccc(C(=O)c2c(C)n(CCN3CCOCC3)c3cc(I)ccc23)cc1,149 ± 18
7,O=C1CSC(c2ccccc2Cl)c2cc(Cl)ccc2N1 (stereo not drawn),153 ± 4.7
8,N[C@H](C(=O)O)c1cc(O)no1 [Ibotenic acid],136 ± 26
9,c1ccc(C2CC2)c(OCC2=NCCN2)c1 [Cirazoline hydrochloride],91.7 ± 19
10,C=CCN1CC[C@]23c4c5ccc(O)c4O[C@H]2C(=O)CC[C@@]3(O)[C@H]1C5 [Naloxone hydrochloride],143 ± 14
11,C[C@@H](N)Cc1cnc[nH]1 [(R)-(-)- α-Methylhistamine dihydrobromide],107 ± 25
12,CCC(Oc1ccc(Cl)cc1)C(=O)OC1C[C@H]2CC[C@@H](C1)N2C (stereo partly drawn) [SM-21 maleate],95.2 ± 2.9
13,O=C1NCN(c2ccccc2)C12CCN(CC1COc3ccccc3O1)CC2 (stereo not drawn) [Spiroxatrine],140.8 ± 0.7
14,CC[C@@]1(O)C(=O)OCc2c1cc1n(c2=O)Cc2cc3ccccc3nc2-1 [Camptothecin],181 ± 36
15,C1CCc2nnnn2CC1 [Pentylenetetrazole],110 ± 22
16,c1ccc2sc(C3(N4CCCCC4)CCCCC3)cc2c1 [BTCP maleate],64.9 ± 4.1
17,FC(F)(F)c1cccc(C2=CCN(CCc3ccc4ccccc4c3)CC2)c1 [Xaliproden hydrochloride],159.2 ± 1.1
18,C[C@@]12N[C@@H](Cc3ccccc31)c1ccccc12 [(-)-MK 801 maleate],111 ± 10
19,CCOC(=O)c1ncn2c1[C@@H]1CCCN1C(=O)c1cc(OC)ccc1-2,93.9 ± 12

row,Compound,parasite growth [%]
1,O=C1NC(=O)c2c1c1c3ccccc3[nH]c1c1[nH]c3ccccc3c21 [Arcyriaflavin A],21.1 ± 14
2,C[C@@H]1CC[C@H]2[C@@H](C)C(=O)O[C@@H]3O[C@@]4(C)CC[C@@H]1[C@]32OO4 [Artemisinin],31.6 ± 8.8
3,NCCc1c[nH]c2ccc(C(N)=O)cc12 [5-Carboxamidotryptamine maleate],158 ± 72
4,CCCN(CCC)[C@@H]1CCc2c(OC)cccc2[C@@H]1C [(+)-UH 232 maleate],115 ± 20
5,Ic1cncc(OC[C@@H]2CCN2)c1,137 ± 16
6,CCCN1CCO[C@@H]2c3cc(O)ccc3OC[C@H]21,96 ± 2.6
7,CC(C(=O)OC1CC2CCC(C1)N2C)c1ccc(Br)cc1 (stereo not drawn) [PG-9 maleate],101 ± 1.4
8,COc1ccc(C[C@H]2NC[C@H](O)[C@H]2OC(C)=O)cc1 [Anisomycin],< 0
9,CC(=O)N(C)c1cccc(-c2ccnc3c(C(=O)c4cccs4)cnn23)c1 [Indiplon],79.5 ± 17
10,"Clc1ccc(N2CCN(Cc3c[nH]c4ncccc34)CC2)cc1 [L-745,870 trihydrochloride]",72.9 ± 7.7
11,COc1ccc(-n2nc(C(F)(F)F)cc2-c2ccc(Cl)cc2)cc1,117 ± 22
12,CN1[C@@H]2CC[C@H]1C[C@@H](OC(=O)c1cc(Cl)cc(Cl)c1)C2,70.1 ± 18
13,c1ccc2c(c1)[I+]c1ccccc1-2 [Diphenyleneiodonium chloride],< 0
14,CC(C)n1cnc2c(C(=O)N[C@H]3CN4CCC3CC4)cc(Cl)cc21,71.5 ± 9.6
15,S=C=Nc1cccc(C2(N3CCCCC3)CCCCC2)c1 [Metaphit],51.3 ± 6
16,"CC(=O)N1CC[N+](C)(C)CC1 [4-Acetyl-1,1-dimethylpiperazinium iodide]",130 ± 13
17,CN1C[C@H](C(=O)N[C@]2(C)O[C@@]3(O)[C@@H]4CCCN4C(=O)[C@H](Cc4ccccc4)N3C2=O)C[C@@H]2c3cccc4[nH]cc(c34)C[C@H]21 [Dihydroergotamine mesylate],39.27 ± 0.23
18,CNCCc1cnc[nH]1 [N α-Methylhistamine dihydrochloride],102 ± 1.5
19,NCC(O)c1ccc(O)cc1 (stereo not drawn) [Octopamine hydrochloride],76.6 ± 12
